# Screening data as filed in PubChem.
# PMK inhibit: S. pneumoniae PMK inhibitors, primary screen, biochemical, mevalonate pathway, pilot trial included. 65,000 compounds, 0.49% hits. purified PMK, PK/LDH-coupled NADH absorbance 340 nm. phosphomevalonate kinase (Streptococcus pneumoniae D39). inhibition, % at 10 µM;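 active means top-ranked compounds by inhibition in the single 10 µM screen, taking a fixed number of the strongest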;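 further: 0% = full reaction with DMSO carrier and 100% = background rate without enzyme reaction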
# A340 absorber: compound light absorbance at 340 nm, profiling panel, artefact control, biochemical, MLSMR library, data from PS, PMK, MK assays. 65,000 tested, under 10 active. fold change at 10 µM. AID 708, 2007. compound absorbance at 340 nm, fold over control;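 active means at 10 µM dose, initial 340 nm absorbance at least 2 fold that of control wells; inactive means change under 2 fold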;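 further: initial absorbance extrapolated from kinetic A340 decline of NADH oxidation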
# DPM-DC inhibit: S. pneumoniae DPM-DC inhibitors, primary screen, biochemical, PK/LDH-coupled NADH fluorescence; purified DPM-DC; calls only at 10 µM; 65,000 compounds, 0.49% hits;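 active means the 320 compounds with the highest percent inhibition in the single-dose primary screen, excluding strongly autofluorescent ones, cut at about 32% in these data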;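 further: kinetic rate of NADH fluorescence loss reporting ADP formed by the decarboxylase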
# NADH coupling: inhibitors of PK/LDH coupling enzymes, profiling panel, artefact control, biochemical, MLSMR library; coupled PK/LDH NADH assays, four targets; IC50, µM (doses to about 10 µM), for inactives: at the top dose inhibition; 65,000 compounds, 0.02% hits;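 active means single-dose screening hits from any of four coupled enzyme assays that gave an IC50 when retested across doses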;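 further: the DPM-DC format reads NADH fluorescence rather than 340 nm absorbance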
# Autofluor 339: intrinsic fluorescence of library compounds, ex339/em460 – biochemical, MLSMR library, data from DPM-DC assay, artefact control, profiling panel; compound autofluorescence, ex339/em460 nm, NADH buffer; stronger effect = higher value; 1 = no-compound wells, NADH background; fluorescence fold increase at 10 µM; 65,000 compounds, 5.5% hits; AID 709, 2007;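 active means at 10 µM, mean starting fluorescence two-fold or more over control wells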;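 further: signal is the first read of a kinetic run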
# Spn MK inh: S. pneumoniae MK inhibitors, primary screen, biochemical, PK/LDH-coupled NADH absorbance | 65,000 compounds, 0.48% hits | inhibition, % at 10 µM | purified MK, PK/LDH-coupled NADH absorbance 340 nm;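 active means ranked among the strongest by inhibition in the single 10 µM screen, a fixed top-ranked set picked for dose follow-up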
# The depositor's hits bear a star; i = inactive; . = not tested or not shown; + = active, no number. A selection: hits, their analogues and other compounds. The true share with any hit is near 6.8%.
SMILES,PMK inhibit,A340 absorber,DPM-DC inhibit,NADH coupling,Autofluor 339,Spn MK inh
Cc1ccc2c(c1)c1c(n2CC(O)Cn2c(C)nc3ccccc32)/C(=N\O)CCC1 (centres undefined),7.0,0.99,i,4.0%,1.05,5.0
COC(=O)C1(S(=O)(=O)c2ccc(C)cc2)CCOCC1,23.0,1.03,i,8.0%,1.13,2.0
CCOC(=O)C(Cc1ccccc1)C(=O)Nc1nccs1 (centres undefined),1.0,1.01,+,18.0%,1.02,12.0
COc1ccccc1CNC(=O)c1cc2c(=O)n(C)c3ccccc3c2n1C,1.0,1.05,i,5.0%,1.24,7.0
CCOC(=O)c1c(C)[nH]c(C(=O)COC(=O)c2ccccc2NC(=O)c2ccco2)c1C,15.0,1.09,+,19.0%,3.37*,0.0
CCOC(=O)C1CCN(c2nc3cc(OC)ccc3cc2C#N)CC1,12.0,0.99,i,9.0%,2.09*,7.0
Cc1cc2nc(-c3ccc(NC(=O)C(C)C)cc3)oc2cc1C,0.0,1.13,.,0.0%,2.19*,0.0
Clc1ccc2[nH]c3c(NCCN4CCOCC4)ncnc3c2c1,12.0,1.07,i,8.0%,1.42,5.0
COCCCn1c(-c2ccsc2)nc2c1c(=O)[nH]c(=O)n2Cc1ccccc1,20.0,0.98,i,9.0%,1.25,6.0
CCOC(=O)N1CCN(S(=O)(=O)c2ccc(C(=O)Nc3nc4ccc(F)cc4s3)cc2)CC1,22.0,1.07,.,15.0%,4.62*,8.0
CC(CN1CCN(C)CC1)OC(=O)c1ccc(Cl)cc1 (centres undefined),28.0*,1.01,i,10.0%,0.97,2.0
CC(=O)c1cc2c(O)c(O)ccc2o1,3.0,1.11,i,3.0%,1.17,7.0
COc1ccccc1CNCc1cc(OC)c(OC)cc1OC,22.0,1.08,i,25.0%,1.09,53.0*
NC(=O)c1ccsc1NC(=O)COC(=O)c1ccccc1NCc1ccco1,0.0,1.06,.,0.0%,2.14*,0.0
CCCCN(C)C(=O)CCCCn1c(=O)[nH]c2cc(OCC)c(OCC)cc2c1=O,9.0,1.04,i,4.0%,2.19*,4.0
CC(=NC1CCCCC1)C1=C(O)c2ccccc2C1=O,0.0,1.14,i,8.0%,1.1,0.0
Cc1ccc(-c2nc3cc(NC(=O)C(C)C)ccc3o2)cc1C,12.0,1.01,.,3.0%,3*,4.0
O=C(COc1ccc(S(=O)(=O)NC2CCCCC2)cc1)NCc1ccccn1,6.0,1.01,i,5.0%,1,10.0
Cc1cccn2c(=O)c3cc(C(=O)NC(C)c4ccccc4)c(=N)n(CCCn4ccnc4)c3nc12 (centres undefined),6.0,1.05,.,3.0%,3.84*,0.0
CCOC(=O)c1c(NC(=O)COC)sc2c1CCCC2,0.0,1.06,i,3.0%,1.18,9.0
Cc1cccc(N2CCN(C(=O)Cc3c(C(=O)O)[nH]c4ccc(Cl)cc34)CC2)c1C,8.0,1.01,i,11.0%,0.81,8.0
CCOC(=O)c1[nH]c2ccc(F)cc2c1NC(=O)CN1CCc2cc(OC)c(OC)cc2C1,13.0,1.02,i,11.0%,1.95,14.0
O=C(CSc1nnc(CNC(=O)c2ccccc2F)o1)c1ccccc1,12.0,1.03,i,4.0%,1.14,0.0
O=C(COc1ccc(S(=O)(=O)NC2CCCCC2)cc1)Nc1ccc2c(c1)OCCO2,14.0,1.05,i,9.0%,1.04,13.0
CC(C)c1cc(=O)oc2c3c4c(cc12)CCCN4CCC3,4.0,1.07,.,5.0%,2.06*,6.0
SMILES,PMK inhibit,A340 absorber,DPM-DC inhibit,NADH coupling,Autofluor 339,Spn MK inh
Cc1csc(NC(=O)c2sc3nc(-c4cccs4)ccc3c2N)n1,0.0,1.06,.,2.0%,2.39*,1.0
O=C(COc1ccc2oc(-c3ccccc3)cc(=O)c2c1)NCc1ccco1,10.0,1.13,.,8.0%,3.85*,5.0
Cc1oc2c(CN(C)C)c(O)ccc2c(=O)c1-c1ccc2ccccc2n1,0.0,1.18,i,1.0%,1.15,4.0
O=C(O)c1nn(-c2ccc(Cl)cc2)ccc1=O,0.0,1.06,i,4.0%,1.01,13.0
c1ccc(-c2nc3ccccc3o2)nc1,12.0,0.98,i,5.0%,1.07,4.0
Cc1ccnc2ccc(-c3nc4ccccc4o3)cc12,11.0,1.04,.,6.0%,5.01*,0.0
CCOc1ccccc1N(C(=O)c1snc(C(N)=O)c1N)C(C(=O)NCCC(C)C)c1ccco1 (centres undefined),11.0,1.05,i,8.0%,1.84,14.0
c1cncc(C2Nc3ccccc3-c3nc4ccccc4n32)c1 (centres undefined),i,1.01,i,4.0%,1.66,i
COc1ccc(O)c(-c2cc(-c3cccs3)[nH]n2)c1,0.0,1.05,i,0.0%,1.15,0.0
CCOC(=O)C1=C(N)OC2=C(C(=O)CC(C)(C)C2)C1c1ccccc1OCC#N (centres undefined),15.0,0.99,i,5.0%,1.05,0.0
CCCn1c(=O)c(C(=O)Nc2nnc(CC)s2)c(O)c2ccccc21,3.0,0.99,i,3.0%,1.19,5.0
CCN(CC)CCNC(=O)CCn1c(=S)[nH]c2cc3c(cc2c1=O)OCO3,7.0,1.01,i,2.0%,1.01,1.0
N#Cc1c(N)oc(-c2ccc3c(c2)OCO3)c1-c1ccc2c(c1)OCO2,15.0,1.09,.,9.0%,2.13*,2.0
Cc1ccc2[nH]c3c(=O)n(CCCN4CCOCC4)cnc3c2c1,0.0,1.07,i,12.0%,2.74*,10.0
CCCCn1c(NC(=O)c2ccc(F)cc2)c(C#N)c2nc3ccccc3nc21,7.0,1.04,.,11.0%,5.01*,15.0
O=C(Nc1ccc2c(c1)OCCO2)c1ccc(NC(=O)C2CCCO2)cc1 (centres undefined),0.0,1.04,i,4.0%,1.1,11.0
O=C1CSC(c2cn(-c3ccccc3)nc2-c2cc3ccccc3oc2=O)N1Cc1ccco1 (centres undefined),14.0,1.02,.,11.0%,5.02*,7.0
O=C(c1cnn2c(C(F)F)cc(-c3ccccc3)nc12)N1CCOCC1,13.0,1.06,.,10.0%,3.7*,7.0
Cc1nnc2sc(-c3ccncc3)nn12,7.0,1.01,i,5.0%,1.13,7.0
CC(=O)c1cccc(NC(=O)c2ccc(Br)o2)c1,5.0,1.06,i,2.0%,1.09,0.0
COc1ccc(-c2nc(N)nc(C)c2Oc2ccccc2Br)c(O)c1,0.0,1.03,i,4.0%,1.08,0.0
CCn1ncc(Br)c1C(=O)Nc1sc2c(c1C(=O)OC)CCC2,2.0,1.07,i,9.0%,2.5*,6.0
